From PMC9911399, “Two distinct binding modes provide the RNA-binding protein RbFox with extraordinary sequence specificity”
Residue numbers refer to the chain shown, from its start. Over roughly 16,000 sequences, “ka relative to ugcaugu” has its median near 0.0091; the highest 2% begin near 0.032. The list comes from a sample in which the highest values are over-represented; it also holds similar and randomly drawn sequences.

T1: RBFOX1 RRM (Homo sapiens, UniProt Q9NWB1 109-208)
T1 sequence: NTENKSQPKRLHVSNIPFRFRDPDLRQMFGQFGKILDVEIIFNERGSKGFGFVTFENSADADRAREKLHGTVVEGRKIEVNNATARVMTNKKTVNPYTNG

B1: UCCGUCU (DNA:RNA)
RNA: GGGAGACCGGAAUUCAGAUUGUCCUCCGUCUUUAAAUCCCGUCGUAGCCACCA
DNA 1: CAATCTGAATTCCGGTCTCCC
DNA 2: TGGTGGCTACGACGGGATT
B2: GGCAGGC (DNA:RNA)
RNA: B1 RNA with U25G, C26G, G28A, U29G, C30G, U31C
DNA 1: CAATCTGAATTCCGGTCTCCC
DNA 2: TGGTGGCTACGACGGGATT
B3: AAGCGUG (DNA:RNA)
RNA: GGGAGACCGGAAUUCAGAUUGUCCAAGCGUGUUAAAUCCCGUCGUAGCCACCA
DNA 1: CAATCTGAATTCCGGTCTCCC
DNA 2: TGGTGGCTACGACGGGATT
B4: UUGAUCA (DNA:RNA)
RNA: B1 RNA with C26U, C27G, G28A, U31A
DNA 1: CAATCTGAATTCCGGTCTCCC
DNA 2: TGGTGGCTACGACGGGATT
B5: GGGCUGG (DNA:RNA)
RNA: B3 RNA with A25G, A26G, G29U, U30G
DNA 1: CAATCTGAATTCCGGTCTCCC
DNA 2: TGGTGGCTACGACGGGATT
B6: AACCGCC (DNA:RNA)
RNA: B3 RNA with G27C, U30C, G31C
DNA 1: CAATCTGAATTCCGGTCTCCC
DNA 2: TGGTGGCTACGACGGGATT
B7: UCGCAUA (DNA:RNA)
RNA: B3 RNA with A25U, A26C, G29A, G31A
DNA 1: CAATCTGAATTCCGGTCTCCC
DNA 2: TGGTGGCTACGACGGGATT
B8: UCGCAUC (DNA:RNA)
RNA: B3 RNA with A25U, A26C, G29A, G31C
DNA 1: CAATCTGAATTCCGGTCTCCC
DNA 2: TGGTGGCTACGACGGGATT
B9: UCGCAUG (DNA:RNA)
RNA: B3 RNA with A25U, A26C, G29A
DNA 1: CAATCTGAATTCCGGTCTCCC
DNA 2: TGGTGGCTACGACGGGATT
B10: GUAAGUA (DNA:RNA)
RNA: B3 RNA with A25G, A26U, G27A, C28A, G31A
DNA 1: CAATCTGAATTCCGGTCTCCC
DNA 2: TGGTGGCTACGACGGGATT
B11: UCACAAA (DNA:RNA)
RNA: B1 RNA with C27A, G28C, U29A, C30A, U31A
DNA 1: CAATCTGAATTCCGGTCTCCC
DNA 2: TGGTGGCTACGACGGGATT
B12: GAGCAAA (DNA:RNA)
RNA: B3 RNA with A25G, G29A, U30A, G31A
DNA 1: CAATCTGAATTCCGGTCTCCC
DNA 2: TGGTGGCTACGACGGGATT
B13: CUUUGUC (DNA:RNA)
RNA: B3 RNA with A25C, A26U, G27U, C28U, G31C
DNA 1: CAATCTGAATTCCGGTCTCCC
DNA 2: TGGTGGCTACGACGGGATT
B14: AUCCCAA (DNA:RNA)
RNA: B3 RNA with A26U, G27C, G29C, U30A, G31A
DNA 1: CAATCTGAATTCCGGTCTCCC
DNA 2: TGGTGGCTACGACGGGATT
B15: GGAUUCA (DNA:RNA)
RNA: B1 RNA with U25G, C26G, C27A, G28U, U31A
DNA 1: CAATCTGAATTCCGGTCTCCC
DNA 2: TGGTGGCTACGACGGGATT
B16: GGGAUCG (DNA:RNA)
RNA: B3 RNA with A25G, A26G, C28A, G29U, U30C
DNA 1: CAATCTGAATTCCGGTCTCCC
DNA 2: TGGTGGCTACGACGGGATT
B17: GGAUCGU (DNA:RNA)
RNA: B1 RNA with U25G, C26G, C27A, G28U, U29C, C30G
DNA 1: CAATCTGAATTCCGGTCTCCC
DNA 2: TGGTGGCTACGACGGGATT
B18: CGGAUCA (DNA:RNA)
RNA: B1 RNA with U25C, C26G, C27G, G28A, U31A
DNA 1: CAATCTGAATTCCGGTCTCCC
DNA 2: TGGTGGCTACGACGGGATT
B19: CGGAUCG (DNA:RNA)
RNA: B3 RNA with A25C, A26G, C28A, G29U, U30C
DNA 1: CAATCTGAATTCCGGTCTCCC
DNA 2: TGGTGGCTACGACGGGATT
B20: GGGAUCC (DNA:RNA)
RNA: B1 RNA with U25G, C26G, C27G, G28A, U31C
DNA 1: CAATCTGAATTCCGGTCTCCC
DNA 2: TGGTGGCTACGACGGGATT
B21: GGAUCCG (DNA:RNA)
RNA: B3 RNA with A25G, A26G, G27A, C28U, G29C, U30C
DNA 1: CAATCTGAATTCCGGTCTCCC
DNA 2: TGGTGGCTACGACGGGATT
B22: GGAAUCG (DNA:RNA)
RNA: B1 RNA with U25G, C26G, C27A, G28A, U31G
DNA 1: CAATCTGAATTCCGGTCTCCC
DNA 2: TGGTGGCTACGACGGGATT
B23: GGGAUCA (DNA:RNA)
RNA: B1 RNA with U25G, C26G, C27G, G28A, U31A
DNA 1: CAATCTGAATTCCGGTCTCCC
DNA 2: TGGTGGCTACGACGGGATT
B24: UAUUAAG (DNA:RNA)
RNA: B3 RNA with A25U, G27U, C28U, G29A, U30A
DNA 1: CAATCTGAATTCCGGTCTCCC
DNA 2: TGGTGGCTACGACGGGATT
B25: UCGCAGA (DNA:RNA)
RNA: B3 RNA with A25U, A26C, G29A, U30G, G31A
DNA 1: CAATCTGAATTCCGGTCTCCC
DNA 2: TGGTGGCTACGACGGGATT
B26: AUACCGG (DNA:RNA)
RNA: B3 RNA with A26U, G27A, G29C, U30G
DNA 1: CAATCTGAATTCCGGTCTCCC
DNA 2: TGGTGGCTACGACGGGATT
B27: ACGUGUU (DNA:RNA)
RNA: B3 RNA with A26C, C28U, G31U
DNA 1: CAATCTGAATTCCGGTCTCCC
DNA 2: TGGTGGCTACGACGGGATT
B28: GCAGUUG (DNA:RNA)
RNA: B1 RNA with U25G, C27A, C30U, U31G
DNA 1: CAATCTGAATTCCGGTCTCCC
DNA 2: TGGTGGCTACGACGGGATT
B29: CUGUCCG (DNA:RNA)
RNA: B3 RNA with A25C, A26U, C28U, G29C, U30C
DNA 1: CAATCTGAATTCCGGTCTCCC
DNA 2: TGGTGGCTACGACGGGATT
B30: CUGCCCG (DNA:RNA)
RNA: B3 RNA with A25C, A26U, G29C, U30C
DNA 1: CAATCTGAATTCCGGTCTCCC
DNA 2: TGGTGGCTACGACGGGATT
B31: CUGCUCG (DNA:RNA)
RNA: B3 RNA with A25C, A26U, G29U, U30C
DNA 1: CAATCTGAATTCCGGTCTCCC
DNA 2: TGGTGGCTACGACGGGATT
B32: UGCCCGU (DNA:RNA)
RNA: B1 RNA with C26G, G28C, U29C, C30G
DNA 1: CAATCTGAATTCCGGTCTCCC
DNA 2: TGGTGGCTACGACGGGATT
B33: UCGUCGU (DNA:RNA)
RNA: B1 RNA with C27G, G28U, U29C, C30G
DNA 1: CAATCTGAATTCCGGTCTCCC
DNA 2: TGGTGGCTACGACGGGATT
B34: UGCUCGU (DNA:RNA)
RNA: B1 RNA with C26G, G28U, U29C, C30G
DNA 1: CAATCTGAATTCCGGTCTCCC
DNA 2: TGGTGGCTACGACGGGATT

molecular target: T1, RBFOX1 RRM; test: EMSA; HiTS-Eq, 1 nM pool, 10 min; buffer printed only for the single-RNA assays: 10 mM Tris pH 7.5, 150 mM NaCl, 3.4 mM EDTA, 0.001% NP-40, 30 C; conditions: tags: His6 N-terminal (pET28a); label: 5' 32P
Method in brief: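 A pool of RNA with 7 randomized nucleotides, 5′-radiolabelled and with DNA-annealed flanks, was equilibrated at 1 nM for 10 min in 50 µL with purified RbFox RRM, wild type or mutant, across increasing protein concentrations. Free RNA was separated by 8% native PAGE, excised, reverse-transcribed, barcoded by PCR and sequenced. Relative association constants were obtained from read-count changes of each RNA species versus the control reaction and normalised to the cognate motif.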

Binder	binding signal
B1	0.0154 KA relative to UGCAUGU
B2	0.0103 KA relative to UGCAUGU
B3	0.0169 KA relative to UGCAUGU
B4	0.0152 KA relative to UGCAUGU
B5	0.0301 KA relative to UGCAUGU
B6	0.00718 KA relative to UGCAUGU
B7	0.00838 KA relative to UGCAUGU
B8	0.0121 KA relative to UGCAUGU
B9	0.809 KA relative to UGCAUGU
B10	0.00628 KA relative to UGCAUGU
B11	0.00202 KA relative to UGCAUGU
B12	0.00616 KA relative to UGCAUGU
B13	0.0202 KA relative to UGCAUGU
B14	0.00187 KA relative to UGCAUGU
B15	0.0122 KA relative to UGCAUGU
B16	0.0449 KA relative to UGCAUGU
B17	0.0112 KA relative to UGCAUGU

Binder	binding signal
B18	0.0199 KA relative to UGCAUGU
B19	0.0358 KA relative to UGCAUGU
B20	0.0157 KA relative to UGCAUGU
B21	0.00934 KA relative to UGCAUGU
B22	0.0216 KA relative to UGCAUGU
B23	0.0351 KA relative to UGCAUGU
B24	0.0136 KA relative to UGCAUGU
B25	0.013 KA relative to UGCAUGU
B26	0.00158 KA relative to UGCAUGU
B27	0.0131 KA relative to UGCAUGU
B28	0.0127 KA relative to UGCAUGU
B29	0.0164 KA relative to UGCAUGU
B30	0.0183 KA relative to UGCAUGU
B31	0.0406 KA relative to UGCAUGU
B32	0.0214 KA relative to UGCAUGU
B33	0.0184 KA relative to UGCAUGU
B34	0.0359 KA relative to UGCAUGU
